# Results filed as inconclusive are left out. Calls of active or inactive are those of the source. Unless noted, no cut-off is given here; in the data, nearly all actives have AC50 up to about 26 µM.
# Assays:
# [1] = viability loss in pontine glioma line – cell-based, SU-DIPG-XVII, MIPE5.0, CellTiter-Glo, qHTS, dose response (AID 1347060); conditions: CellTiter-Glo ATP luminescence;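 for AC50: cells exposed to compound for 48 hours before viability readout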
# [2] = viability loss in pontine glioma line – cell-based, SU-DIPG-XIII, MIPE5.0, CellTiter-Glo, qHTS, dose response (AID 1347064; cut-off not given, nearly all actives have AC50 up to about 23 µM;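 for AC50: cells exposed to compound for 48 hours before the viability read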); conditions: CellTiter-Glo ATP luminescence
# [3] = viability loss in pontine glioma line – cell-based, SU-DIPG-XXV, MIPE5.0, CellTiter-Glo, qHTS, dose response (AID 1347065); conditions: CellTiter-Glo ATP luminescence;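 note: cells exposed to compound for 48 hours before ATP readout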
# [4] = JHH-DIPG-1 glioma cell viability, MIPE5.0 library, CellTiter-Glo luminescence, qHTS (AID 1347067); conditions: JHH-DIPG-1 glioma viability, CellTiter-Glo ATP luminescence;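 note: cells exposed to compound for 48 hours before readout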
# [5] = growth inhibition of DIPG cells – cell-based, MIPE5.0 library, qHTS (AID 1347068; cut-off not given, nearly all actives have IC50 up to about 30 µM;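 for IC50: cells exposed to compound for 48 hours before viability readout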); conditions: SU-DIPG-XXV viability
# [6] = viability loss with induced miR-34 in A549 – imaging, A549 dox-inducible miR-34, nuclei and caspase counts, primary screen (AID 1347080;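 active = compounds whose cell count with miR-34 switched on is under 0.7 times the count with it off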); conditions: A549 miR-34 inducible, Hoechst nuclei count, 48 h
# [7] = MELAS cybrid and Rieske KO viability enhancers – cell-based, MELAS cybrids, Rieske KO mouse fibroblasts, CellTiter-Glo, primary screen (AID 1508586;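 active = mean z-score across replicates of 1.96 or higher in either the MELAS or the Rieske mutant cell line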;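 note: z relative to plate mean and SD of compound and empty wells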); conditions: low glucose
# [8] = growth inhibition, single agent or in combination, cell-based, chromothripsis tumors, cisplatin or BGB combos (AID 1671449; in the data active = inhibition above about 80%;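 note: cells exposed for 96 hours; 0% = vehicle DMSO and 100% = killing by high DMSO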); conditions: LFS_MB_P medulloblastoma cells
# [9] = growth inhibition, single agent and combos, cell-based, chromothripsis tumors, cisplatin or BGB combos (AID 1671450; in the data active = inhibition above about 80%;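 note: cells exposed to compound for four days; 0% = vehicle DMSO and 100% = cell killing by high DMSO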); conditions: HDN33 neuroblastoma cells, stronger effect = higher value
# [10] = growth inhibition, single agents and combos, ICB984, cell-based, cisplatin or BGB combos, synergistic combos for chromothripsis tumors (AID 1671451; call rule not given here;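 note: cells exposed for 96 hours before readout; 0% = vehicle DMSO and 100% = killing by high DMSO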); conditions: ICB984 medulloblastoma cells, drug combinations, stronger effect = higher value
# [11] = growth inhibition, single agents and combos, LFS_MB_1R, cell-based, cisplatin or BGB combos, synergistic combos for chromothripsis tumors (AID 1671452; in the data active = inhibition above about 80%;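 note: cells exposed for 96 hours before readout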); conditions: LFS_MB_1R medulloblastoma cells, stronger effect = higher value
# [12] = growth inhibition, single agents and combos, HTB85, cell-based, BGB or cisplatin IC20 combos, synergistic combos for chromothripsis tumors (AID 1671453; in the data active = inhibition above about 80%;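 note: cells exposed for 96 hours before readout; 0% = vehicle DMSO and 100% = high DMSO killing control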); conditions: HTB85 osteosarcoma cells, drug combinations, stronger effect = higher value
# [13] = growth inhibition, single agents and combos, CRL2098, cell-based, BGB or cisplatin IC20 combos, synergistic combos for chromothripsis tumors (AID 1671454; in the data active = inhibition above about 80%;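 note: cells exposed for 96 h before readout; 0% = vehicle DMSO and 100% = killing by high DMSO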); conditions: CRL2098 osteosarcoma cells, drug combinations, stronger effect = higher value
# [14] = growth inhibition, single agents and combos, HD-MB03, cell-based, BGB or cisplatin IC20 combos, synergistic combos for chromothripsis tumors (AID 1671455; in the data active = inhibition above about 83%;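 note: 0% = vehicle DMSO and 100% = high DMSO as cytotoxic control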); conditions: HD-MB03 medulloblastoma cells, stronger effect = higher value
# [15] = growth inhibition, single agents and combos, UWB1.289, cell-based, BGB or cisplatin combos, synergistic combos for chromothripsis tumors (AID 1671456; in the data active = inhibition above about 80%;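 note: cells exposed to compound for four days; 0% = vehicle DMSO and 100% = killing by high DMSO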); conditions: UWB1.289 ovarian carcinoma cells, stronger effect = higher value
# [16] = growth inhibition, MDA-MB-436, cell-based, BGB or cisplatin combos, synergistic combos for chromothripsis tumors (AID 1671458; call rule not given here;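 note: cells exposed for 96 hours; 0% = vehicle DMSO and 100% = killing by high DMSO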); conditions: MDA-MB-436 breast carcinoma growth inhibition, drug combinations, stronger effect = higher value
# [17] = BT084 cell growth, single and combined drugs, ICGC_MB145, cisplatin and BGB IC40 combos (AID 1671461; in the data active = inhibition above about 80%;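 note: cells exposed to drugs for 96 hours; 0% = vehicle DMSO and 100% = high DMSO full killing control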); conditions: BT084 medulloblastoma cells, drug combinations, stronger effect = higher value
# [18] = RCMB18 cell growth, single agent and combined, cisplatin and BGB IC40 combos (AID 1671462; in the data active = inhibition above about 80%;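 note: cells exposed to compound for four days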); conditions: RCMB18 medulloblastoma cells, stronger effect = higher value
# [19] = CRL1545 cell growth, single agent and combined, cisplatin and BGB IC20 combos (AID 1671464; in the data active = inhibition above about 80%;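 note: cells exposed to compound for 96 hours before readout; 0% = vehicle DMSO and 100% = high DMSO killing control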); conditions: CRL1545 osteosarcoma cells, stronger effect = higher value
# [20] = stronger effect = lower value, cell number ratio, induced over uninduced
# [21] = measured here: relative caspase fold change +Dox/-Dox
# [22] = measured here: total cells with miR-34 induction, stronger effect = lower value
# [23] = measured here: total cells without miR-34 induction
# [24] = measured here: combination with BGB IC40, at 0.05 µM
# [25] = measured here: with BGB IC20 combination, at 0.5 µM
# [26] = measured here: with cisplatin IC20 combination, at 0.5 µM
# [27] = measured here: combination with cisplatin, at 0.5 µM
structure (smiles),measurement,setting,value
CCCc1c(OCCCOc2ccc(OCC(=O)O)cc2)ccc(C(C)=O)c1O,outcome,[1],inactive
same,outcome,[2],inactive
same,outcome,[3],inactive
same,outcome,[4],inactive
same,outcome,[5],inactive
same,fold change,[6]; [20],0.974 (inactive)
same,fold change,[6]; [21],1.33
same,cell count,[6]; [22],9670
same,cell count,[6]; [23],9930
COc1cc(N2CCC(N(C)C)CC2)ccc1Nc1ncc(Cl)c(Nc2ccccc2P(C)(C)=O)n1,AC50,[1],1050 nM (active)
same,AC50,[2],934 nM (active)
same,AC50,[3],417 nM (active)
same,AC50,[4],1660 nM (active)
same,IC50,[5],1860 nM (active)
same,fold change,[6]; [20],1.01 (inactive)
same,fold change,[6]; [21],0.883
same,cell count,[6]; [22],1590
same,cell count,[6]; [23],1580
same,z-score,"[7]; MELAS cybrid survival, CellTiter-Glo 48 h, stronger effect = higher value",3.7 (active)
same,z-score,"[7]; Rieske KO mouse fibroblast survival, CellTiter-Glo 72 h",-0.471
CN(CCOc1ccc(C[C@H](Nc2ccccc2C(=O)c2ccccc2)C(=O)O)cc1)c1ccccn1,outcome,[1],inactive
same,outcome,[2],inactive
same,outcome,[3],inactive
same,outcome,[4],inactive
same,outcome,[5],inactive
c1ccc2c(-c3cnn4cc(-c5ccc(N6CCNCC6)cc5)cnc34)ccnc2c1,AC50,[1],3320 nM (active)
same,AC50,[2],5250 nM (active)
same,AC50,[3],2630 nM (active)
same,AC50,[4],2630 nM (active)
same,IC50,[5],5900 nM (active)
N=C1CCCN1Cc1[nH]c(=O)[nH]c(=O)c1Cl,outcome,[1],inactive
same,outcome,[2],inactive
same,outcome,[3],inactive
same,outcome,[4],inactive
same,outcome,[5],inactive
same,inhibition,"[8]; at 0.5 µM, stronger effect = higher value",-20% (inactive)
same,inhibition,"[8]; measured here: combination with BGB IC20, at 0.005 µM",7.99%
same,inhibition,"[8]; measured here: combination with BGB IC40, at 0.005 µM",-21.4%
same,inhibition,[8]; [24],-6.35%
same,inhibition,"[8]; measured here: combination with cisplatin, at 0.5 µM, stronger effect = higher value",-51.5%
same,inhibition,"[8]; measured here: combination with cisplatin, at 5 µM, stronger effect = higher value",0.237%
same,inhibition,"[9]; BGB combo, at 5 µM",-2.48%
same,inhibition,[9]; at 0.5 µM,2.44% (inactive)
same,inhibition,"[9]; cisplatin combo, at 5 µM",22.1%
same,inhibition,[9]; [25],3.45%
same,inhibition,[9]; [26],3.39%
same,inhibition,"[9]; single agent, at 5 µM",-10.2%
same,inhibition,"[10]; BGB IC20 combo, at 0.005 µM",12.8%
same,inhibition,"[10]; BGB IC40 combo, at 0.005 µM",-11.6%
same,inhibition,"[10]; BGB IC40 combo, at 0.05 µM",-8.96%
same,inhibition,[10]; at 0.5 µM,-1.56% (inactive)
same,inhibition,"[10]; cisplatin combo, at 0.05 µM",-12%
same,inhibition,"[10]; cisplatin combo, at 0.5 µM",11.2%
same,inhibition,"[10]; cisplatin combo, at 5 µM",-26.7%
same,inhibition,"[10]; measured here: 5 uM single agent, at 5 µM",-22.7%
same,inhibition,[11]; at 0.5 µM,-12.8% (inactive)
same,inhibition,[11]; [24],8.6%
same,inhibition,[11]; [27],-12.6%
same,inhibition,"[11]; measured here: combination with cisplatin, at 5 µM",-5.77%
same,inhibition,[12]; at 0.5 µM,8.24% (inactive)
same,inhibition,"[12]; measured here: with BGB IC20, at 0.5 µM",11.6%
same,inhibition,"[12]; measured here: with BGB IC20, at 5 µM",59.6%
same,inhibition,"[12]; measured here: with cisplatin IC20, at 0.5 µM",-6.26%
same,inhibition,"[12]; measured here: with cisplatin IC20, at 5 µM",-29%
same,inhibition,"[12]; single agent, at 5 µM",-1.22%
same,inhibition,[13]; at 0.5 µM,2.27% (inactive)
same,inhibition,"[13]; measured here: combination with BGB at IC20, at 0.5 µM",3.71%
same,inhibition,"[13]; measured here: combination with cisplatin at IC20, at 0.5 µM",0.594%
same,inhibition,[14]; at 0.5 µM,-9.24% (inactive)
same,inhibition,"[14]; measured here: combo with BGB at IC20, at 0.5 µM",-10.8%
same,inhibition,"[14]; measured here: combo with cisplatin at IC20, at 0.5 µM",-6.6%
same,inhibition,[15]; at 0.5 µM,19.4% (inactive)
same,inhibition,"[15]; measured here: inhibition with BGB combination, at 0.05 µM",-16.6%
same,inhibition,"[15]; measured here: inhibition with cisplatin combination, at 0.05 µM",-2.8%
same,inhibition,[16]; at 0.5 µM,-5.08% (inactive)
same,inhibition,"[16]; measured here: BGB combination, at 0.5 µM",3%
same,inhibition,"[16]; measured here: BGB combination, at 5 µM",-6.4%
same,inhibition,"[16]; measured here: cisplatin combination, at 0.5 µM",-14.7%
same,inhibition,"[16]; measured here: cisplatin combination, at 5 µM",-27%
same,inhibition,[17]; at 0.5 µM,-23.1% (inactive)
same,inhibition,"[17]; cisplatin combination, at 0.5 µM",-17.8%
same,inhibition,"[17]; cisplatin combination, at 5 µM",-5.35%
same,inhibition,"[17]; measured here: BGB IC40 combination 0.05 uM, at 0.05 µM",-15.9%
same,inhibition,"[17]; single agent, at 5 µM",-9.51%
same,inhibition,[18]; at 0.5 µM,3.14% (inactive)
same,inhibition,"[18]; cisplatin combo, at 5 µM",-11.8%
same,inhibition,"[18]; measured here: BGB IC40 combination, at 0.05 µM",22%
same,inhibition,[18]; [27],1.1%
same,inhibition,"[18]; single agent, at 5 µM",-5.54%
same,inhibition,[19]; at 0.5 µM,26.4% (inactive)
same,inhibition,[19]; [25],22.4%
same,inhibition,[19]; [26],26.7%
same,inhibition,"[19]; single agent, at 0.05 µM",12.9%
same,inhibition,"[19]; single agent, at 5 µM",25.1%

# From PubChem BioAssay
